Source: the supplement of paper PMC10849652
About 7,900 targets were measured; listed, in parts, are those with a hit and a random draw of the rest. About 0.6% of all pairs of compound and target were hits. Values without a mark were called inactive.

How the values were obtained:
Assay in all cases: log2 fold change, soluble protein after heating vs DMSO (PISA); higher = thermal stabilisation; K562 cells, 10 uM, 30 min; active = over 0.2 and 3.5 SD of the protein, either way, in both replicates (recomputed)
[1] = compound: CC1=C(C=C(C=C1)NC(=O)C2=CC(=CC=C2)C(C)(C)C#N)NC3=CC4=C(C=C3)N=CN(C4=O)C
Summary of the method: (§1)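 K562 cells at 2×10^6 cells/mL were treated with 10 μM compound for 30 min. Aliquots were heated for 3 min across 48°C-58°C, pooled, and extracted in PBS with 0.5% NP-40 at 4°C; soluble protein was the supernatant after 21,000xg for 90 min. Soluble protein was quantified by TMTpro 16plex LC-MS/MS with channel sums equalised, and reported as log2 fold change in thermal stability against DMSO controls, with values from duplicates.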

[2] = compound: CC1=C(C=C(C=C1)NC(=O)C2=CC(=CC=C2)N(C)C)NC(=O)C3=CC=C(C=C3)O
Summary of the method: as §1

[3] = compound: CC1=CC=C(C=C1)SC2=C3C=C(SC3=CN=C2)C(=O)N
Summary of the method: as §1

[4] = compound: CC1=NC(=CC=C1)C2=C(N=C(N2)C(C)(C)C)C3=CC4=NC=CN=C4C=C3
Summary of the method: as §1

Nexturastat A = compound: CCCCN(Cc1ccc(C(=O)NO)cc1)C(=O)Nc1ccccc1 [Nexturastat A]
Summary of the method: as §1

vemurafenib = compound: CCCS(=O)(=O)Nc1ccc(F)c(C(=O)c2c[nH]c3ncc(-c4ccc(Cl)cc4)cc23)c1F [vemurafenib]
Summary of the method: as §1

[5] = compound: CCCS(=O)(=O)Nc1ccc(F)c(C(=O)c2c[nH]c3ncc(Cl)cc23)c1F
Summary of the method: as §1

[6] = compound: CCCc1cc(C)[nH]c(=O)c1CNC(=O)c1cc(-c2ccnc(N3CCN(C)CC3)c2)cc2c1cnn2C(C)C
Summary of the method: as §1

givinostat = compound: CCN(CC)Cc1ccc2cc(COC(=O)Nc3ccc(C(=O)NO)cc3)ccc2c1 [givinostat]
Summary of the method: as §1

barasertib = compound: CCN(CCCOc1ccc2c(Nc3cc(CC(=O)Nc4cccc(F)c4)[nH]n3)ncnc2c1)CCOP(=O)(O)O [barasertib]
Summary of the method: as §1

[7] = compound: CC[C@@H]1C(=O)N(C)c2cnc(Nc3ccc(C(=O)NC4CCN(C)CC4)cc3OC)nc2N1C1CCCC1
Summary of the method: as §1

volasertib = compound: CC[C@@H]1C(=O)N(C)c2cnc(Nc3ccc(C(=O)N[C@H]4CC[C@H](N5CCN(CC6CC6)CC5)CC4)cc3OC)nc2N1C(C)C [volasertib]
Summary of the method: as §1

[8] = compound: CC[C@H](C)N1C=C(C2=C(C=C(C=C21)C3=CN=C(C=C3)N4CCNCC4)C(=O)NCC5=C(C=C(NC5=O)C)C)C
Summary of the method: as §1

epoxomicin = compound: CC[C@H](C)[C@@H](C(=O)N[C@@H]([C@@H](C)O)C(=O)N[C@@H](CC(C)C)C(=O)[C@]1(CO1)C)NC(=O)[C@H]([C@@H](C)CC)N(C)C(=O)C [epoxomicin]
Summary of the method: as §1

[9] = compound: CCn1c(C(=O)N(C2CC2)C2CC2)cc2c3c(ncn3C)c(Nc3cc(C)n(C)n3)nc21
Summary of the method: as §1

[10] = compound: CCn1cc(-c2ccnc3[nH]c(-c4cccc(CN(C)C)c4)cc23)c(-c2ccc(NC(=O)N(C)C)cc2)n1
Summary of the method: as §1

[11] = compound: CN(C)CC(=O)Nc1ccc2[nH]c(=O)c3ccccc3c2c1
Summary of the method: as §1

rosiglitazone = compound: CN(CCOC1=CC=C(C=C1)C[C@H]2C(=O)NC(=O)S2)C3=CC=CC=N3 (racemic) [rosiglitazone]
Summary of the method: as §1

[12] = compound: CN1C2=C(C3=C1C(=O)N(N=C3)CC4=CC(=CC=C4)N)SC(=C2)S(=O)C
Summary of the method: as §1

[13] = compound: CN1CCC(CNc2ccc3ncc(-c4cccc(OC(F)(F)F)c4)n3n2)CC1
Summary of the method: as §1

Sequence of UniProt Q12768 (Q12768 whole entry, looked up): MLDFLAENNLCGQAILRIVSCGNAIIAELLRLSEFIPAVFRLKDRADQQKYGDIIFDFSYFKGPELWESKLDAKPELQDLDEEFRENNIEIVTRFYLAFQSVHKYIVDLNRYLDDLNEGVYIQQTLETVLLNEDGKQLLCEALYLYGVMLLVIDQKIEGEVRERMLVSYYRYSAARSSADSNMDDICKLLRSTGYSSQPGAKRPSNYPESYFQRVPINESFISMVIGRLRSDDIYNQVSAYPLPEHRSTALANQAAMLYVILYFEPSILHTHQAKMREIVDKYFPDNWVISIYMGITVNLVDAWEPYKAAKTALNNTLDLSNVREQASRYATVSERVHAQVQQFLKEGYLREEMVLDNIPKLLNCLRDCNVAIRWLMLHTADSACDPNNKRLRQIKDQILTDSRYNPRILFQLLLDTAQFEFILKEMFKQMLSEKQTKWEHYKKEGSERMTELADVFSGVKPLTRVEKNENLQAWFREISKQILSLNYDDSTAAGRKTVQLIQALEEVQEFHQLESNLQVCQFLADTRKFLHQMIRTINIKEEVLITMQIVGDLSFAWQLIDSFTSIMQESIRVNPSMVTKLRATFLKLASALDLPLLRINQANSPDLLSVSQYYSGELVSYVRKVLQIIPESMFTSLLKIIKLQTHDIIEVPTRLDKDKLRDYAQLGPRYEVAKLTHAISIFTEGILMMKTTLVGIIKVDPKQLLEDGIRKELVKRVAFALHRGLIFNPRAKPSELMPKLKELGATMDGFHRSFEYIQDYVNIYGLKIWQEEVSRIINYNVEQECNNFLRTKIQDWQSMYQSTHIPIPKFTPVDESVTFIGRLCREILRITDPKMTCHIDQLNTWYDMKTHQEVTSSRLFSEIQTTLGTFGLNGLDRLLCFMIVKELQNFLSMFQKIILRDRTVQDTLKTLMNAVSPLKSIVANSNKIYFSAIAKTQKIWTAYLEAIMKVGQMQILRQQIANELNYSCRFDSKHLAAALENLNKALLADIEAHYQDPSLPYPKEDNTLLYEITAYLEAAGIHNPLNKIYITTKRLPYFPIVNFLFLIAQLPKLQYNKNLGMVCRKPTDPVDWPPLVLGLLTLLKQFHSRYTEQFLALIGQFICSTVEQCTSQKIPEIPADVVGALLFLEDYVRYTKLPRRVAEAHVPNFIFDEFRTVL
Sequence of UniProt O94874 (O94874 whole entry, looked up): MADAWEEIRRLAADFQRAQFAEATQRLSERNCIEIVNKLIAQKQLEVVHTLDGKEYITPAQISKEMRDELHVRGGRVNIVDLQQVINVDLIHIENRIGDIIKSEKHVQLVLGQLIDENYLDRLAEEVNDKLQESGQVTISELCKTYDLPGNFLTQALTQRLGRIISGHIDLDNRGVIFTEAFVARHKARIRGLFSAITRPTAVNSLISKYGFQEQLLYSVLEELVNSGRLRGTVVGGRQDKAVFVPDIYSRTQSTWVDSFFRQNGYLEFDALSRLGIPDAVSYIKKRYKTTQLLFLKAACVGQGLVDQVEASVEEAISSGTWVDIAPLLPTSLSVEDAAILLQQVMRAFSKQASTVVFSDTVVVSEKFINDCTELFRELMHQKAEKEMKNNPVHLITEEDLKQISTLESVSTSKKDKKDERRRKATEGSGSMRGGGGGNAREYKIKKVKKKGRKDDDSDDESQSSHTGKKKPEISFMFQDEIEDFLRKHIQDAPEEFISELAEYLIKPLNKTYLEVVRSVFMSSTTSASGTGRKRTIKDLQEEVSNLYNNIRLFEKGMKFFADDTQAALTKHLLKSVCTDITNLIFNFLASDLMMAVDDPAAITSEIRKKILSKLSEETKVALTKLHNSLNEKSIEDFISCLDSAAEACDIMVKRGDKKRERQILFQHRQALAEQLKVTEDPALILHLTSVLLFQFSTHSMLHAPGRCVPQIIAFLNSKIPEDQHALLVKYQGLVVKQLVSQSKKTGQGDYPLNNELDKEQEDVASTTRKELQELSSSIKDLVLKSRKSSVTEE
Sequence of UniProt Q01081 (Q01081 whole entry, looked up): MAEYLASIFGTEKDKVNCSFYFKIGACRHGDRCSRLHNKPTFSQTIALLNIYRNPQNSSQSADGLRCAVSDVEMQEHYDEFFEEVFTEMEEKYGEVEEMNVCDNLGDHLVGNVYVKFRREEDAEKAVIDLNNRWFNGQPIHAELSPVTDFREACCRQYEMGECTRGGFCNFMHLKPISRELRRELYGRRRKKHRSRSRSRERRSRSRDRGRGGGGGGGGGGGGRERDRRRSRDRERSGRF
Sequence of UniProt Q9Y4E6 (Q9Y4E6 whole entry, looked up): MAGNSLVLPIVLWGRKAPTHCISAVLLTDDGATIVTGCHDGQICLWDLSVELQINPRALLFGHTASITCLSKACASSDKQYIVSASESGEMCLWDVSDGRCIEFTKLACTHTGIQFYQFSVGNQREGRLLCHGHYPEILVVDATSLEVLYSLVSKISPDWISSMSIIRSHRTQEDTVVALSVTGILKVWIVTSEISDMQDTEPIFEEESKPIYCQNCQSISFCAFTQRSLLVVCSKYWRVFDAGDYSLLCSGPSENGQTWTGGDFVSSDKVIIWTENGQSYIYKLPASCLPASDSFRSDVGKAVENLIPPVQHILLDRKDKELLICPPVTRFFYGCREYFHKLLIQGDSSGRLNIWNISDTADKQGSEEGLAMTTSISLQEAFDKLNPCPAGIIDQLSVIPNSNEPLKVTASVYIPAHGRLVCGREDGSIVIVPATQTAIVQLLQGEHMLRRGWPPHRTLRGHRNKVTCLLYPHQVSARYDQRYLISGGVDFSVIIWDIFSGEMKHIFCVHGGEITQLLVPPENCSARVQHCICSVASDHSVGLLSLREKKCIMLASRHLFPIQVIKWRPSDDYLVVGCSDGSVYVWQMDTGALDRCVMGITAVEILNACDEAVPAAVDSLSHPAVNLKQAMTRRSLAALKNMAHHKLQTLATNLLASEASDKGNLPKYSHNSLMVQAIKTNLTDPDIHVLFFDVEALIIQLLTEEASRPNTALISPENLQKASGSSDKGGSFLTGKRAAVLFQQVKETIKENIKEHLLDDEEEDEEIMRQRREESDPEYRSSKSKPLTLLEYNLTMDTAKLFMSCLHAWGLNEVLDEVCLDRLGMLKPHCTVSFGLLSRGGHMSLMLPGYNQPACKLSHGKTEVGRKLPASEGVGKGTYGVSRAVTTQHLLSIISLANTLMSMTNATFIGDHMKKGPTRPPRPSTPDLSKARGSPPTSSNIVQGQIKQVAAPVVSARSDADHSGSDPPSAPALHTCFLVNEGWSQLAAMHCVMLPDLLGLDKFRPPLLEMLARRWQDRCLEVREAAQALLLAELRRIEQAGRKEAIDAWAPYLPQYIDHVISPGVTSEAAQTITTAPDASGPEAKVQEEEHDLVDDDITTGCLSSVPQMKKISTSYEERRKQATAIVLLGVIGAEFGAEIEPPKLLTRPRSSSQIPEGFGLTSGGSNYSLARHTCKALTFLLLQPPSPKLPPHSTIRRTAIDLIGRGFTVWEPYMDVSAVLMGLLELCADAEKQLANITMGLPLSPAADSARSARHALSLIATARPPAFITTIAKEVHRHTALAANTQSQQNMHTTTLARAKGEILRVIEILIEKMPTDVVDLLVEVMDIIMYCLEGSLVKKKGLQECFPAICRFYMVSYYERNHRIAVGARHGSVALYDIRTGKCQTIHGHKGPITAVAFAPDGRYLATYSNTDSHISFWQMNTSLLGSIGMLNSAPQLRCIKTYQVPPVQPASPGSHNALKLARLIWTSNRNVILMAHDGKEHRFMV
Sequence of UniProt P54578 (P54578 whole entry, looked up): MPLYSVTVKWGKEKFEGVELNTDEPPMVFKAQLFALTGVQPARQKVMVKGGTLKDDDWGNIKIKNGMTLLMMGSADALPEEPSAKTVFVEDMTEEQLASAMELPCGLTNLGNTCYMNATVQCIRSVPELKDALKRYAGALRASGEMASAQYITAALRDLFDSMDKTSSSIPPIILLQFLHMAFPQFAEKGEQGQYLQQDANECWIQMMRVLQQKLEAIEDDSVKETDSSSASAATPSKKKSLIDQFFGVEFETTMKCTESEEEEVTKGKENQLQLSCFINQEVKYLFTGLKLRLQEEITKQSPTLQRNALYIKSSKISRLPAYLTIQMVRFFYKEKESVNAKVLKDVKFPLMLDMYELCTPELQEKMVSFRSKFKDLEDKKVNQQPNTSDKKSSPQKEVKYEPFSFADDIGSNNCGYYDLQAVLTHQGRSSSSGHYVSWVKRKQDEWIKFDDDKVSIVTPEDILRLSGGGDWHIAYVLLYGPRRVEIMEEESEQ
Sequence of UniProt O60784 (O60784 whole entry, looked up): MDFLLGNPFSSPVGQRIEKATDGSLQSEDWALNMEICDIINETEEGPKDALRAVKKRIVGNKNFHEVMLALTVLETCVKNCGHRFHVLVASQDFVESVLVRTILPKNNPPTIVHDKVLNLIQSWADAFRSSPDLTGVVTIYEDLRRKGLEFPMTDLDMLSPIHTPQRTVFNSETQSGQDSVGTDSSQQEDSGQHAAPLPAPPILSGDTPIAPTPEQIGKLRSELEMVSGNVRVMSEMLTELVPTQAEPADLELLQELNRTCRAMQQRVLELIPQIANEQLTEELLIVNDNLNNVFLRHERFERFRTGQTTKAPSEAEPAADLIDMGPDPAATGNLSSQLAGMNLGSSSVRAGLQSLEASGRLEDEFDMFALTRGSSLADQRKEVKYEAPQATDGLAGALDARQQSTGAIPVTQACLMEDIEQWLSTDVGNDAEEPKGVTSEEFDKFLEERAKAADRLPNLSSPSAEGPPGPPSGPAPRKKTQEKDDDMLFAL
Sequence of UniProt Q8N4H5 (Q8N4H5 whole entry, looked up): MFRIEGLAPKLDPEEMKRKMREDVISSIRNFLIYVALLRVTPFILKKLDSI
Sequence of UniProt Q9NP79 (Q9NP79 whole entry, looked up): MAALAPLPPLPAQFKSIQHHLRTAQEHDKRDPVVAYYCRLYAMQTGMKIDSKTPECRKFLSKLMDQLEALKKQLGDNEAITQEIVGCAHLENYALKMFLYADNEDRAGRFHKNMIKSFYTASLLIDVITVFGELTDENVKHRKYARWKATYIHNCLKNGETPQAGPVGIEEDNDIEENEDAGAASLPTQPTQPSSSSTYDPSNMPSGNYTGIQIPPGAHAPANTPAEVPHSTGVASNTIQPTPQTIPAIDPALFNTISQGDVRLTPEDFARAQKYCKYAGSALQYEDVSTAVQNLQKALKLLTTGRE

| Target | log2 fold change [1] | log2 fold change [2] | log2 fold change [3] | log2 fold change [4] | log2 fold change (Nexturastat A) | log2 fold change (vemurafenib) | log2 fold change [5] | log2 fold change [6] | log2 fold change (givinostat) | log2 fold change (barasertib) | log2 fold change [7] | log2 fold change (volasertib) | log2 fold change [8] | log2 fold change (epoxomicin) | log2 fold change [9] | log2 fold change [10] | log2 fold change [11] | log2 fold change (rosiglitazone) | log2 fold change [12] | log2 fold change [13] |
| --- | --- | --- | --- | --- | --- | --- | --- | --- | --- | --- | --- | --- | --- | --- | --- | --- | --- | --- | --- | --- |
| TUBA4A (UniProt P68366) | 0.005 | 0.004 | 0.061 | 0.04 | -0.03 | 0.005 | 0.068 | -0.004 | 0.014 | -0.002 | -0.024 | -0.01 | 0.007 | 0.055 | -0.002 | -0.064 | -0.013 | 0.023 | -0.168 | -0.261 (active) |
| WDR18 (UniProt Q9BV38) | -0.042 | 0.08 | 0.016 | 0.014 | -0.035 | 0.04 | -0.003 | 0.004 | -0.025 | 0.013 | 0.034 | -0.1 | 0.022 | 0.016 | 0.039 | -0.026 | -0.017 | 0.007 | 0.018 | -0.002 |
| WDR7 (UniProt Q9Y4E6) | -0.029 | -0.008 | -0.016 | -0.025 | -0.216 | 0.091 | 0.083 | 0.202 | 0.067 | 0.03 | -0.09 | -0.415 (active) | 0.027 | -0.007 | -0.085 | -0.007 | 0.279 | 0.082 | 0.034 | -0.199 |
| VTA1 (UniProt Q9NP79) | 0.011 | -0.019 | 0.044 | 0.034 | -0.041 | 0.042 | 0.082 | -0.065 | -0.005 | 0.041 | -0.172 | -0.291 (active) | 0.06 | 0.024 | 0.026 | -0.045 | 0.048 | 0.016 | -0.041 | -0.079 |
| WASHC5 (UniProt Q12768) | -0.011 | -0.011 | 0 | -0.006 | 0.052 | 0.004 | 0.004 | 0.065 | 0.085 | 0.077 | -0.109 | -0.268 | 0.09 | 0.049 | -0.061 | 0.035 | 0.045 | 0.008 | -0.006 | -0.114 |
| TOMM5 isoform 2 (UniProt Q8N4H5) | -0.009 | 0.367 | 0.005 | 0.084 | 0.025 | 0 | -0.011 | 0.141 | -0.029 | 0.03 | -0.003 | -0.032 | -0.049 | 0.538 (active) | 0.05 | 0.039 | -0.046 | -0.017 | 0.041 | 0.116 |
| TOM1 isoform 2 (UniProt O60784) | 0.17 | 0.026 | 0.02 | 0.051 | -0.028 | 0.17 | 0.041 | 0 | 0.013 | -0.01 | -0.056 | -0.196 | 0.037 | -0.035 | -0.018 | -0.082 | 0.026 | 0.001 | 0.006 | -0.274 |
| TMEM263 (UniProt Q8WUH6) | -0.009 | -0.015 | 0.117 | 0.059 | -0.02 | -0.051 | 0.128 | -0.138 | -0.015 | 0.054 | -0.462 (active) | -0.5 | -0.03 | 0.005 | -0.004 | -0.105 | 0.024 | 0.015 | -0.057 | -1.32 (active) |
| UBA1 (UniProt P22314) | 0.039 | -0.054 | 0.048 | 0.006 | -0.066 | 0.084 | 0.089 | 0.058 | 0.074 | 0.138 | -0.236 | -0.543 (active) | 0.133 | 0.044 | -0.098 | -0.008 | 0.115 | 0.132 | 0.023 | -0.02 |
| USP14 (UniProt P54578) | 0.023 | -0.018 | 0.01 | 0.034 | -0.069 | 0.021 | 0.093 | 0.012 | -0.006 | 0.032 | -0.08 | -0.197 | 0.053 | 0.106 | -0.005 | -0.011 | 0.003 | 0.007 | -0.082 | -0.072 |
| UFL1 (UniProt O94874) | -0.009 | -0.089 | 0.011 | 0.048 | 0.091 | 0.083 | 0.089 | 0.043 | 0.08 | 0.031 | -0.063 | -0.351 (active) | 0.086 | 0.004 | -0.06 | -0.023 | 0.054 | 0.06 | 0.04 | -0.089 |
| U2AF1 isoform 2 (UniProt Q01081) | -0.011 | -0.078 | -0.01 | 0.091 | 0.011 | 0.074 | 0.071 | -0.009 | 0.022 | 0.009 | -0.217 | -0.57 (active) | 0.051 | -0.02 | 0.015 | -0.015 | 0.071 | -0.007 | -0.021 | -0.036 |
